In PubChem BioAssay (Tox21):
The source made the active and inactive calls. Where a call stands in place of a potency, no number is given. Calls come from the whole dose curve; as a rule, active = well fitted curve in the direction sought with a large enough effect in the repeat runs; inconclusive = weak or mixed curves; inactive = flat fitted curve, though single readings scatter.

Test: qHTS assay to test for compound auto fluorescence at 535 nm (green) in HepG2 cells (AID 720675)
Settings: green autofluorescence 485/535 nm, 1 h; series mostly up to 46 µM
Excerpt: National Center for Advancing Translational Sciences [NCATS]
NIH Chemical Genomics Center [NCGC]
U.S. Environmental Protection Agency [EPA]
National Institutes of Environmental Health Sciences [NIEHS]
National Toxicology Program [NTP]
U.S. Food and Drug Administration [FDA]
Compound auto fluorescence often interferes with screening of the compound library against various biological targets and signaling pathways. Some of these compounds may have fluorophoric properties. Such properties may interfere with the assay outputs resulting in false positives and/or negatives. To decrease such complications and ensure the compound activities are relevant in terms of biological response, the Tox21 10K compound library was screened for auto fluorescence.
From the fluorophores used as reporter signals in our screening assays, the auto fluorescence equivalencies of compounds against three fluorophores have been evaluated: Triamterene, Fluorescein and Rose Bengal sodium for blue, green and red fluorescence, respectively. The fluorescence intensities were measured using Excitation/Emission wavelengths at 405/460nm, 485/535nm and 540/590nm for blue, green and red labels, respectively. This assay includes the green fluorescence data.
Tox21 Assay Protocol Summary:
2,000 HepG2 cells in 5 uL of culture medium (MEM containing 10% FBS) per well were dispensed into black wall/clear bottom 1536-well plates using a Multidrop Combi Dispenser (ThermoFisher Scientific, Waltham, MA). The assay plates were incubated overnight at 37 C to allow cell attachment to the well bottom, followed by the transfer of 23 nL compound or DMSO vehicle by a pintool work station (Kalypsys , San Diego, CA). After the assay plates were incubated for 1 hr at 37 C and 5% CO2, fluorescence intensities in the assay plates were measured by an Envision (PerkinElmer, Shelton, CT) plate reader using three labels for measuring blue, green and red fluorescence at […] 460, 535 and 590 nm respectively.

SMILES	Potency
CCCCNC(C)(C)[P+](=O)O	inactive
CCCCCCC(=O)O[C@H]1CC[C@H]2[C@@H]3CC[C@H]4CC(=O)C=C(C)[C@]4(C)[C@H]3CC[C@]12C	inactive
C[C@]12C[C@H]3S[C@H]3C[C@@H]1CC[C@@H]1[C@@H]2CC[C@]2(C)[C@@H](O)CC[C@@H]12	inactive
CCOc1ccc2c3c1O[C@H]1[C@@H](O)C=C[C@H]4[C@@H](C2)N(C)CC[C@@]341	inactive
CCCCCCCCCC(=O)O[C@H]1CC[C@H]2[C@@H]3CCC4=CC(=O)CC[C@]4(C)[C@H]3CC[C@]12C	inactive
Oc1cc[c]([Hg][Cl])cc1	inactive
CC(C)=CCN1CC[C@]2(C)c3cc(O)ccc3C[C@H]1[C@H]2C	inactive
CC[N+](C)(CC)CCOC(=O)C(O)(c1ccccc1)c1ccccc1	inactive
C1CN(P2(N3CC3)=NP(N3CC3)(N3CC3)=NP(N3CC3)(N3CC3)=N2)CCO1 (stereo not given)	inactive
CCCCc1ccc(C(=O)O)nc1	inactive
CCC1(c2ccccc2)C(=O)NC(=O)N(C)C1=O (stereo not given)	inactive
NCC(O)c1cccc(O)c1 (stereo not given)	inactive
O=c1ccc2cc(O[C@@H]3O[C@H](CO)[C@@H](O)[C@H](O)[C@H]3O)c(O)cc2o1	inactive
CCN(CC)CCO[C@H]1CC[C@@]2(C)C(=CC[C@@H]3[C@@H]2CC[C@]2(C)C(=O)CC[C@@H]32)C1	inactive
C[C@]12N[C@H](Cc3ccccc31)c1ccccc12	inactive
COc1ccc2c3c1O[C@H]1C(=O)CC[C@H]4[C@@H](C2)N(C)CC[C@]314	inactive
O=C1C=C2C=C[C@@H]3C[C@@]2(O1)[C@H]1CCCCN31	inactive
c1ccc2c(c1)Sc1ccccc1N2CC1CN2CCC1CC2 (stereo not given)	inactive
CC(N)Cc1ccc(O)cc1 (stereo not given)	inactive
CC(C)C[C@H](CN)CC(=O)O	inactive

SMILES	Potency
O=C(OCCN1CCCCC1)C(O)(c1ccccc1)c1ccccc1	inactive
c1ccccc1	inactive
CCNCC(O)c1cccc(O)c1 (stereo not given)	inactive
COc1cc(C[C@H](C)N)c(OC)cc1C	inactive
CCCC(=O)OC(C(Cl)(Cl)Cl)P(=O)(OC)OC (stereo not given)	inactive
N#CC1(N2CCCCC2)CCCCC1	inactive
CNC(C)C(O)c1ccc(O)cc1 (stereo not given)	inactive
C[C@]12CCC(=O)C[C@@H]1CC[C@@H]1[C@@H]2CC[C@@]2(C)[C@H]1CC[C@]2(C)O	inactive
CCCC(C)(COC(N)=O)COC(=O)NC1CC1 (stereo not given)	inactive
CNC(=O)Oc1ccccc1C(=O)Nc1ccccc1	inactive
CN(C)[C@H](Cc1ccccc1)c1ccccc1	inactive
C[C@]12C=CC(=O)C=C1CC[C@@H]1[C@@H]2CC[C@]2(C)OC(=O)CC[C@@H]12	inactive
CN[C@H]1C[C@@H](N)[C@H](O)[C@@H](O[C@@H]2O[C@H](CO)[C@H](O)[C@@H]3OC4(O[C@H]23)O[C@H](C(N)CO)[C@H](O)[C@H](O)[C@H]4O)[C@@H]1O (stereo not given in full)	inactive
CCNC1(c2cccs2)CCCCC1=O (stereo not given)	inactive
CN1CCCC(=C(c2cccs2)c2cccs2)C1	inactive
C/C(=C\c1csc(C)n1)[C@@H]1C[C@@H]2O[C@]2(C)CCC[C@H](C)[C@H](O)[C@@H](C)C(=O)C(C)(C)[C@@H](O)CC(=O)O1	inactive
Cc1nnc2n1-c1sc(CCc3ccc(CC(C)C)cc3)cc1C(c1ccccc1Cl)=NC2C (stereo not given)	inactive
O=C1CCO1	inactive
C=C[C@H]1CN2CC[C@H]1C[C@@H]2[C@@H](O)c1ccnc2ccccc12	inactive
Cc1ccccc1-n1c(CF)nc2ccc(N)cc2c1=O	inactive
